# Results taken from paper PMC6602471.
# Whole data set: some 1,300 sequences, median “log fluorescence intensity” near 8.9, cut for the highest 2% near 13. For the sample, the highest values were picked, then their nearest neighbours and some sequences at random.
# Target: T1, ELK1 (Homo sapiens, UniProt P19419 1-428)
# T1 sequence: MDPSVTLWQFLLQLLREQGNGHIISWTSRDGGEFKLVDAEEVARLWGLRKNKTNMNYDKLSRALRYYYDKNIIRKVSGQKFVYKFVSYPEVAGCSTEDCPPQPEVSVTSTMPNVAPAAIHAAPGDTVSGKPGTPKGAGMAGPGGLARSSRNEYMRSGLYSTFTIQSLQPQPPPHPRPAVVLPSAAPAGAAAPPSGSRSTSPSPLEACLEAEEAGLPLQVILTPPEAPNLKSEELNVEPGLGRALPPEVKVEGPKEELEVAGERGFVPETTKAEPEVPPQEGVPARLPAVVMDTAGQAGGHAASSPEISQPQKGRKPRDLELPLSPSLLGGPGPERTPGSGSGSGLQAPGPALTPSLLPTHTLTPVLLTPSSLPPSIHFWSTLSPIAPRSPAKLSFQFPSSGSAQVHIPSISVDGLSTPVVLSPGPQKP
# Experiment: custom PBM; custom protein-binding microarray; buffer, salt, pH and temperature not stated; high values mean tight binding
# Conditions: dsDNA, one strand shown
row,Sequence,binding signal
1,GGAAAAAGGCCCAGGGTAACACCGGAAGTGGCCTTAGTCTTGATTCGCTTGACGCTGCTG,10.9 log fluorescence intensity
2,TACTGAGTTATATATGCGAATGCACATGAATAGACCGTCTTGATTCGCTTGACGCTGCTG,8.97 log fluorescence intensity
3,CGGAAGTGTCGTAAACCTCGGATATCCGGTTCTTCTGTCTTGATTCGCTTGACGCTGCTG,12.2 log fluorescence intensity
4,GATGAATTTCTGCCCTTATTCGCACGTGCCATAACAGTCTTGATTCGCTTGACGCTGCTG,8.9 log fluorescence intensity
5,CAGCATAGGACTTCTTCCCTGAAGCAATTGATACCCGTCTTGATTCGCTTGACGCTGCTG,8.91 log fluorescence intensity
6,CGGAAGTGTCGTAAACGTCGAATATCCGGTTCTTCTGTCTTGATTCGCTTGACGCTGCTG,11.7 log fluorescence intensity
7,GGAAAAAGGCCCGGGGTAACACCGGAAGTGGGCTTAGTCTTGATTCGCTTGACGCTGCTG,11.8 log fluorescence intensity
8,CGGATGTGTCGTAAACGTCGGATATCCGGTTCTTCTGTCTTGATTCGCTTGACGCTGCTG,12.2 log fluorescence intensity
9,GATTAATATCTGCCCTTATTCGCACGTGCCATAACAGTCTTGATTCGCTTGACGCTGCTG,8.95 log fluorescence intensity
10,GGAAAAAGGCCCAGGGTTACACCGGAAGTGGGCTTAGTCTTGATTCGCTTGACGCTGCTG,11 log fluorescence intensity
11,GGAAAAAGGCCCTGGGTAACACCGGAAGTGGGCTTAGTCTTGATTCGCTTGACGCTGCTG,11.1 log fluorescence intensity
12,TGGCGGGTAAGGGAATGTAGATCACGTGAATGAAAAGTCTTGATTCGCTTGACGCTGCTG,8.95 log fluorescence intensity
13,TAAAGGGAAGATGGTTGTGGTAGTTCCGGGTATTAAGTCTTGATTCGCTTGACGCTGCTG,10.9 log fluorescence intensity
14,TACTGACTAATATATGCGAATGCACATGAATAGACCGTCTTGATTCGCTTGACGCTGCTG,8.92 log fluorescence intensity
15,GATTAATTTCTGCCATTATTCGCACGTGCCATAACAGTCTTGATTCGCTTGACGCTGCTG,8.92 log fluorescence intensity
16,TGGAAGTGTCGTAAACGTCGGATATCCGGTTCTTCTGTCTTGATTCGCTTGACGCTGCTG,12.5 log fluorescence intensity
17,TACTTACTTATATATGCGAATGCACATGAATAGACCGTCTTGATTCGCTTGACGCTGCTG,9.06 log fluorescence intensity
18,GGAAAAAGGCCCAGGGTAACCCCGGAAGTGGGCTTAGTCTTGATTCGCTTGACGCTGCTG,10.5 log fluorescence intensity
19,CGGAAGTGTCGTAAACGTCGGATATGCGGTTCTTCTGTCTTGATTCGCTTGACGCTGCTG,9.16 log fluorescence intensity
20,CGGAAGTGTCGTAAACGTCGGATATCCGGTTCGTCTGTCTTGATTCGCTTGACGCTGCTG,12.4 log fluorescence intensity
21,TACTGACTTATATATCCGAATGCACATGAATAGACCGTCTTGATTCGCTTGACGCTGCTG,9.23 log fluorescence intensity
22,TAAAGGGAACACGGTTGTGGTAGTTCCGGGTATTAAGTCTTGATTCGCTTGACGCTGCTG,11.2 log fluorescence intensity
23,TCCAGCTACCAGCTCCACCCACTTCAGGCCTTGTAGGTCTTGATTCGCTTGACGCTGCTG,8.99 log fluorescence intensity

row,Sequence,binding signal
1,GTGTCTAGGATCCCATCCAACACACGTGTTAAAATGGTCTTGATTCGCTTGACGCTGCTG,8.94 log fluorescence intensity
2,CGGAAGTGTCGTAAACGTCGGATATCCGGTTCTTGTGTCTTGATTCGCTTGACGCTGCTG,12.6 log fluorescence intensity
3,TCCGGTTACCAGCTCCACCCACTTCAGGCCTTGTAGGTCTTGATTCGCTTGACGCTGCTG,8.91 log fluorescence intensity
4,CGGAAGTATCGTAAACGTCGGATATCCGGTTCTTCTGTCTTGATTCGCTTGACGCTGCTG,12 log fluorescence intensity
5,GGAATAAGGCCCAGGGTAACACCGGAAGTGGGCTTAGTCTTGATTCGCTTGACGCTGCTG,10.9 log fluorescence intensity
6,CACAATTTTAACAGTAATGTAGCACGCGTAACTCCTGTCTTGATTCGCTTGACGCTGCTG,8.9 log fluorescence intensity
7,GATTAATTTCTGCCCTTATTCGCACGTGCCATACCAGTCTTGATTCGCTTGACGCTGCTG,8.97 log fluorescence intensity
8,CACAATTTTTACAGTAATGTAGCACGCGTTACTCCTGTCTTGATTCGCTTGACGCTGCTG,9.11 log fluorescence intensity
9,TAAAGGGACGACGGTTGTGGTAGTTCCGGGTATTAAGTCTTGATTCGCTTGACGCTGCTG,11.3 log fluorescence intensity
10,CGGAAGTGTCGTAGACGTCGGATATCCGGTTCTTCTGTCTTGATTCGCTTGACGCTGCTG,12.3 log fluorescence intensity
11,CGGAAGTGTCGGAAACGTCGGATATCCGGTTCTTCTGTCTTGATTCGCTTGACGCTGCTG,13.5 log fluorescence intensity
12,GTAAAAAGGCCCAGGGTAACACCGGAAGTGGGCTTAGTCTTGATTCGCTTGACGCTGCTG,10.9 log fluorescence intensity
13,CACAATTTTTACAGTAATGTAGTACGCGTAACTCCTGTCTTGATTCGCTTGACGCTGCTG,9.01 log fluorescence intensity
14,GTGTATAGGATCCCATCCAACACACCTGTTAAAATGGTCTTGATTCGCTTGACGCTGCTG,8.91 log fluorescence intensity
15,CGGAAGTGTCGTAAACGACGGATATCCGGTTCTTCTGTCTTGATTCGCTTGACGCTGCTG,12.7 log fluorescence intensity
16,GGAAAAAGGCCCAGGATAACACCGGAAGTGGGCTTAGTCTTGATTCGCTTGACGCTGCTG,11.1 log fluorescence intensity
17,GGAAAAAGGCCCAGGGCAACACCGGAAGTGGGCTTAGTCTTGATTCGCTTGACGCTGCTG,10.9 log fluorescence intensity
18,GTGTATAGGATCCCATCCAACACACGTGTTACAATGGTCTTGATTCGCTTGACGCTGCTG,9.02 log fluorescence intensity
19,GATTAATTTCTTCCCTTATTCGCACGTGCCATAACAGTCTTGATTCGCTTGACGCTGCTG,9.19 log fluorescence intensity
20,CGGAAGTGTCGTAAACGTCGGATATCCGGTTCTTCAGTCTTGATTCGCTTGACGCTGCTG,12.6 log fluorescence intensity
21,TAAAGGGAAGACGGTTGTGGTTGTTCCGGGTATTAAGTCTTGATTCGCTTGACGCTGCTG,10.5 log fluorescence intensity
22,CGGAAGTGTCGTAAACGTTGGATATCCGGTTCTTCTGTCTTGATTCGCTTGACGCTGCTG,11.4 log fluorescence intensity
23,GATTAATTTCTGCCCTTATTCGCACGTGCCCTAACAGTCTTGATTCGCTTGACGCTGCTG,8.97 log fluorescence intensity

row,Sequence,binding signal
1,CGGAAATGTCGTAAACGTCGGATATCCGGTTCTTCTGTCTTGATTCGCTTGACGCTGCTG,12.6 log fluorescence intensity
2,CGGAACTGTCGTAAACGTCGGATATCCGGTTCTTCTGTCTTGATTCGCTTGACGCTGCTG,12.5 log fluorescence intensity
3,CGGAAGTGTCGTAAACGTCGGATATCCGCTTCTTCTGTCTTGATTCGCTTGACGCTGCTG,11.5 log fluorescence intensity
4,CGGAAGTGTCGTAAATGTCGGATATCCGGTTCTTCTGTCTTGATTCGCTTGACGCTGCTG,12.7 log fluorescence intensity
5,CGCAAGTGTCGTAAACGTCGGATATCCGGTTCTTCTGTCTTGATTCGCTTGACGCTGCTG,12.6 log fluorescence intensity
6,CGGAAGTGACGTAAACGTCGGATATCCGGTTCTTCTGTCTTGATTCGCTTGACGCTGCTG,12.3 log fluorescence intensity
7,CGGAAGTGCCGTAAACGTCGGATATCCGGTTCTTCTGTCTTGATTCGCTTGACGCTGCTG,12.5 log fluorescence intensity
8,TGTCGGGTAAGGGAATGTAGATCACGTGAATGACAAGTCTTGATTCGCTTGACGCTGCTG,8.94 log fluorescence intensity
9,GGAAAAAGGCCCCGGGTAACACCGGAAGTGGGCTTAGTCTTGATTCGCTTGACGCTGCTG,12.6 log fluorescence intensity
10,GATTCATTTCTGCCCTTATTCGCACGTGCCATAACAGTCTTGATTCGCTTGACGCTGCTG,8.97 log fluorescence intensity
11,CTGGGACTTGACCCAACTCTGCCACGTGGGGCGTTTGTCTTGATTCGCTTGACGCTGCTG,8.94 log fluorescence intensity
12,TACTGACTTATATATGCGAATGCACATGAATAGCCCGTCTTGATTCGCTTGACGCTGCTG,8.94 log fluorescence intensity
13,CGGAAGTGTCTTAAACGTCGGATATCCGGTTCTTCTGTCTTGATTCGCTTGACGCTGCTG,12.1 log fluorescence intensity
14,CTGGGACTTGACCCAAATCTGCCACGTGGGTCGTTTGTCTTGATTCGCTTGACGCTGCTG,9 log fluorescence intensity
15,TAAAGGGAAGACGGTGGTGGTAGTTCCGGGTATTAAGTCTTGATTCGCTTGACGCTGCTG,11.1 log fluorescence intensity
16,CAGCATAGGACTTCTTCCCTGAAGCAATAGATAACCGTCTTGATTCGCTTGACGCTGCTG,8.97 log fluorescence intensity
17,CGGTAGTGTCGTAAACGTCGGATATCCGGTTCTTCTGTCTTGATTCGCTTGACGCTGCTG,12.5 log fluorescence intensity
18,CACTATTTTTACAGTAATGTAGCACGCGTAACTCCTGTCTTGATTCGCTTGACGCTGCTG,8.94 log fluorescence intensity
19,CTGGGACTTGACCTAACTCTGCCACGTGGGTCGTTTGTCTTGATTCGCTTGACGCTGCTG,8.92 log fluorescence intensity
20,TCCGGCTACCAGCTCCACCCACTTCAGGCCTTGTCGGTCTTGATTCGCTTGACGCTGCTG,9.01 log fluorescence intensity
21,CGGAAGTGTCGTAAACGTCGGATATCCGGTTCCTCTGTCTTGATTCGCTTGACGCTGCTG,12.5 log fluorescence intensity
